Gli-Sufu antag: Gli-Sufu pathway antagonism; Sufu-KO-LIGHT fibroblasts, Gli luciferase reporter luminescence; inhibition, % at 5 µM; hit rate 0.74% among 340,000; AID 588413;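 active means inhibition above about 55%, limit read from the data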;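 further: 0% = DMSO-treated cells and 100% = wells with medium but no cells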
GalR3 antagonist: human GalR3 antagonism; O60755; HEK293 GalR3-CNG cAMP membrane potential fluorescence; galR3 body fused to GalR1 C-terminus; inhibition, % at 3 µM; hit rate 0.44% among 360,000;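 active means inhibition above the screen-wide average plus 3 SD, cut at about 13% in these data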;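 further: forskolin and galanin both at EC90 stimulate the cells; cAMP rise reported by CNG channel membrane potential dye signal; 0% = forskolin plus galanin with DMSO and 100% = forskolin alone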
Target sequence (O60755 1-299 limits assumed): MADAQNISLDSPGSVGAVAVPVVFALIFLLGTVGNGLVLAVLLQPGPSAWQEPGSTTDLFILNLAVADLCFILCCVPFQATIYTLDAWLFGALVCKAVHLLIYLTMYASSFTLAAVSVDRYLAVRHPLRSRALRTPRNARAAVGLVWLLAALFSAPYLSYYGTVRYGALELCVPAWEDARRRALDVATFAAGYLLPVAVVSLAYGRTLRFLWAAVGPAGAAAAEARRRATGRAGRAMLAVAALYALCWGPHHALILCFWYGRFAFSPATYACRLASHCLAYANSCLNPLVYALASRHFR
COUP-TFII inh: inhibitors of human COUP-TFII (NR2F2); P24468; HEK293T NGFI-A luciferase reporter, luminescence; inhibition, % at 8.6 µM; hit rate 0.7% among 370,000;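 active means inhibition above a per-plate cutoff, mean inhibition of test wells between control levels plus 3 SD, cut at about 38% in these data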;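 further: cells cotransfected with COUP-TFII expression vector driving the NGFI-A reporter; 0% = median of COUP-TF2 test wells and 100% = reporter-only cells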
FXN GAA850 act: activators of GAA850 frataxin (FXN) promoter. HEK293 lucGAA850 FXN promoter luciferase reporter, 24 h; percent of 10 µM SAHA response. activation, % at 6 µM. hit rate 0.56% among 360,000;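 active means activation above the average of all compounds screened plus 3 SD, cutoff fixed separately per campaign, cut at about 7.5% in these data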;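 further: 0% = DMSO wells and 100% = 10 µM SAHA wells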
SMARCA2 act: increases SMARCA2 function in MMTV reporter cells; MG213 cells, MMTV-luciferase reporter, dexamethasone, overnight; activation, % at 9.1 µM; hit rate 1% among 370,000; in the data active means activation above about 7.8%;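 further: 0% = vehicle wells and 100% = reference activator wells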
H9c2 protect: myocardial damage modulation in H9c2 cells; H9c2 cardiomyocytes, H2O2 injury protection, ATPLite, 2 h; hit rate 0.63% among 360,000; protection from H2O2 cell death, % at 20 µM;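 active means compounds giving at least 50% protection of heart cells from peroxide-induced death in the single-dose screen, raw or plate-pattern-corrected value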;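 further: 0% = DMSO wells with peroxide and 100% = DMSO wells without peroxide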
VP16 Luc counter: VP16 inhibition counter-screen for COUP-TFII. shares compounds with COUP-TFII inh. HEK293 Gal4-VP16 luciferase reporter, luminescence. inhibition, % at 8.5 µM. hit rate 25% among 2,500. AID 687007; in the data active means inhibition above about 13%
NR2F2 inh conf: COUP-TFII (NR2F2) inhibition, confirmation assay; shares compounds with COUP-TFII inh; HEK293 NGFI-A luciferase reporter, luminescence; hit rate 45% among 2,500; inhibition, % at 8.5 µM;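 active means mean inhibition over three repeats above a set limit taken from the earlier primary screen, cut at about 38% in these data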;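 further: 100% = cells given the luciferase reporter alone without the COUP-TF2 vector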
Starred values were filed as active, the others as inactive; x = no result shown. This is a sample that favours compounds with a hit; in the whole collection about 3.4% have one here.

SMILES | Gli-Sufu antag | GalR3 antagonist | COUP-TFII inh | FXN GAA850 act | SMARCA2 act | H9c2 protect | VP16 Luc counter | NR2F2 inh conf
COc1cc(/C=N/Nc2ccccc2)ccc1O | -2 | -10 | 4 | 0 | -2 | 0 | x | x
COc1ccc(CC(=O)Nc2cccc(-c3nnc(-c4cccc(C)c4)o3)c2)cc1OC | -16 | 3 | 53* | -5 | -1 | -12 | -20 | 11
COc1ccc(Cc2nc3ccc(C(=O)N4CCN(C)C(C)C4)cc3o2)cc1OC (centres undefined) | -12 | 1 | 49* | -3 | -1 | -3 | 9 | 46*
O=C(c1cccc(C(F)(F)F)c1)N1CC[C@H]2[C@H](CCCN2Cc2ccc(F)cc2)C1 | x | x | 4 | x | 0 | x | x | x
O=c1c2ccccc2oc2cc(C#CC3(O)CCCCC3)ccc12 | 36 | 2 | 69* | -10 | -5 | -21 | 5 | 67*
CC1CCc2nc(NC(=O)CSc3nc4ccccc4o3)sc2C1 (centres undefined) | -1 | -7 | 43* | -12 | -6 | -30 | 31* | 68*
COc1ccccc1-c1cc2nc(-c3ccccc3)cc(N3CCN(C(=O)c4ccco4)CC3)n2n1 | x | -6 | 94* | -8 | -10 | 55* | 13 | 76*
S=c1[nH]nc(-c2n[nH]c3c2CCC3)n1N=Cc1c2ccccc2cc2ccccc12 | x | x | -11 | x | 1 | x | x | x
Cc1ccc2nc(/C(C#N)=C\c3ccc(Oc4ccc([N+](=O)[O-])cn4)cc3)[nH]c2c1 | 17 | 2 | -4 | 3 | -1 | -9 | x | x
Cc1ccccc1C(=O)N1CCN(c2ccc(NC(=O)c3ccc4c(c3)OCCO4)cc2)CC1 | 34 | 0 | 68* | -7 | -7 | -2 | 10 | 58*
Cc1ccc(-n2nc3c(=O)n(C(C)C(=O)NCc4ccco4)nc(C)c3c2C)cc1 (centres undefined) | -1 | 3 | 1 | 1 | -1 | -5 | x | x
O=S(=O)(c1ccc(Cl)s1)N1CCC(c2cn3ccccc3n2)CC1 | x | x | -2 | x | -4 | x | x | x
COc1ccc(NC(=O)c2cc(CC(C)C)nc3ccccc23)cc1 | -15 | -1 | 42* | -1 | -2 | 3 | -6 | 22
Cc1ccc(NC(=O)c2cc(S(=O)(=O)NCCC3=CCCCC3)ccc2F)cc1 | 7 | -7 | 61* | -3 | -8 | -11 | 3 | 33
COc1cccc(NC(=O)C2CCCN2C(=O)Nc2cccc3c2OCO3)c1 (centres undefined) | x | x | -37 | x | -1 | x | x | x
Cc1ccc(CNC(=O)c2cc3c(C)nc4ccccc4c3o2)cc1 | 30 | x | 48* | -1 | -3 | -31 | 3 | 25
C[C@@H]1CN([C@@H](C)CO)C(=O)CCCn2cc(nn2)CO[C@H]1CN(C)C(=O)Nc1ccc(N2CCN(C)CC2)cc1 | x | -5 | -24 | x | -3 | x | x | x
COC(=O)[C@]12C[C@H](CC(=O)N3CCOCC3)C(=O)N(Cc3ccc(Cl)cc3Cl)C1=C[C@H](C1CCCC1)O[C@@H]2C | x | x | 19 | x | -3 | x | x | x
CCOC(=O)c1cc2c(=O)n3cccc(C)c3nc2n(CCOC)c1=NC(C)=O | -3 | -6 | -15 | 1 | -7 | 0 | x | x
CCCn1c(C)cc(C(=O)COc2ccc(C)nc2[N+](=O)[O-])c1C | 21 | -3 | 14 | -1 | -2 | -8 | x | x
COc1cc(CC(=O)N2c3ccccc3N=C(c3ccccc3)C2C(=O)NCc2ccccc2)cc(OC)c1 (centres undefined) | x | -2 | -9 | x | 0 | x | x | x
CCOCCCNC(=O)C(c1ccccc1)N(Cc1ccc2c(c1)OCO2)C(=O)c1ccccc1O (centres undefined) | -5 | 3 | -10 | 1 | 0 | 15 | x | x
O=C(C1CCN(c2ncnc3c2sc2cccc(F)c23)CC1)N1CCN(C(=O)C2CCCO2)CC1 (centres undefined) | x | x | 19 | x | -6 | x | x | x
CC(=O)N[C@@H](C)c1nc2ccccc2n1CCCN1CCN(c2nc(-c3ccc(C)cc3)cs2)CC1 | 23 | -9 | 62* | -4 | -3 | 11 | -11 | 48*
Cc1ccc2c(c1)N(CCCC(=O)NCc1cccs1)C(=O)CO2 | x | x | 4 | x | -2 | x | x | x
SMILES | Gli-Sufu antag | GalR3 antagonist | COUP-TFII inh | FXN GAA850 act | SMARCA2 act | H9c2 protect | VP16 Luc counter | NR2F2 inh conf
COc1ccccc1C(=O)Nc1ccc(C(=O)Nc2ccccc2C(=O)O)cc1 | 7 | 1 | 3 | 1 | -5 | 9 | x | x
CCc1nc(NCc2ccccn2)c2oc3ccccc3c2n1 | -74 | -5 | 39* | -2 | -2 | -24 | -14 | 15
O=C(NC1CCCC1)C1CCC(CNS(=O)(=O)c2cccs2)CC1 (centres undefined) | 3 | 1 | -5 | -3 | -2 | -2 | x | x
Cc1nn(C)cc1C(C)NC(=O)c1cc(COc2cccc3cnccc23)on1 (centres undefined) | 28 | -4 | 38* | 1 | -2 | -4 | 1 | 12
CNC(=O)c1[nH]cnc1C(=O)Nc1cccc(C)c1 | -13 | -5 | -18 | 3 | 1 | 6 | x | x
CC(C)CC(N)c1csc(Nc2ncccn2)n1 (centres undefined) | x | -4 | 43* | -2 | 0 | 1 | -41 | 17
CCOc1cc(/C=N/Nc2nnc(C)n2N)ccc1O | 0 | -7 | 49* | 0 | -8 | -7 | 5 | 9
COc1ccc(COC(=O)C2=C(C)NC(=O)NC2c2ccc(F)cc2)cc1 (centres undefined) | 0 | -4 | 39* | -2 | -2 | 6 | -5 | 7
CN(C)c1ccc(N=Nc2nc3ccccc3n2C)cc1 | -93 | -3 | 61* | -11 | -11 | -22 | 7 | 22
O=C(Nc1ccc(Oc2ccccc2)cc1)C1CCCN1S(=O)(=O)c1cccc2cccnc12 (centres undefined) | x | x | 42* | x | -6 | x | 13 | 35
O=C(O)CCCc1nc(-c2ccc(Cl)cc2)no1 | 4 | -3 | 44* | -6 | -7 | 9 | 32* | 14
Cc1csc(NC(=O)Cc2nn(C)c(=O)c3ccccc23)n1 | 37 | -3 | 45* | -1 | -3 | -22 | -4 | 25
O=C(Nc1nc2ccccc2[nH]1)c1ccccc1F | -15 | -5 | 62* | -16 | -6 | -21 | 33* | 48*
CCc1ccc(C(=O)Nc2nc3ccccc3[nH]2)cc1 | -33 | -6 | 74* | -11 | -7 | -22 | -13 | 29
Cc1ccc(-c2cc3onc(-c4ccccc4)c3c(=O)n2C)cc1 | -17 | -3 | 43* | -7 | -1 | -17 | 34* | 72*
